KB-3-1 tox: kills parental KB-3-1 adenocarcinoma cells; KB-3-1 viability, CellTiter-Glo ATP luminescence, 72 h; Potency, µM (doses to about 46.1 µM), hits mostly cytotoxic; actives 1.4% (n = 400,000); further: nearly all actives have a fitted effect of over 60% in size
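72 h, 37 °C compound treatment of KB-3-1 parental cells; CellTiter-Glo added, 10 min, luminescence read. Data corrected against DMSO-only plates and normalized before curve fitting.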
KB-V1 MDR tox: KB-V1 MDR subline cytotoxicity | KB-V1 MDR cells viability, CellTiter-Glo, 72 h | actives 3.4% (n = 400,000) | Potency, µM (top dose mostly 46.1 µM), usual class: cytotoxic; further: nearly all actives have a fitted effect of over 60% in size
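In this primary screen, KB-V1 cells overexpressing P-gp are incubated with library compounds (lowest to highest concentration) for 72 h at 37 degrees C before a luminescent ATP viability read.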
ATXN2 expr inh: ATXN2 expression inhibition; Potency, µM (doses to about 57 µM), most hits filed as inhibitors; HEK-293 ATXN2-luciferase reporter, luminescence, 24 h; actives 0.72% (n = 360,000); further: nearly all actives have a fitted effect of over 55% in size
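ATXN2-luciferase reporter cells (luciferase flanked by upstream and downstream ATXN2 gene portions) were treated 24 h at 37 °C with compounds at up to 57 uM. SteadyGlo luminescence gave expression; GF-AFC fluorescence gave viability.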
ATXN viability: viability counter-screen for ATXN expression inhibitors. actives 0.49% (n = 400,000). AID 651635. S2 cells (HEK-293 line with an ATXN2-luciferase reporter) viability, CellTiter-Fluor protease fluorescence, 24 h. Potency, µM (series often up to 56.7 µM), most hits filed as cytotoxic; further: nearly all actives have a fitted effect of over 40% in size
HepG2 tox: kills HepG2 cells in TGF-b inhibitor counter-screen; HepG2 CAGA-GFP viability, ATP luminescence, 18 h; Potency, µM (series often up to 46.1 µM), actives largely listed as cytotoxic; actives 0.76% (n = 410,000); AID 588856
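HepG2 CAGA-GFP cells (1000/well, DMEM with 1% FBS) received compound, then TGF-beta at 500 pg/mL final, and were incubated 18 hours at 37 degrees C. Viability was read by CellTiter-Glo luminescence. Media-only wells were set as complete cell-killing and DMSO as no toxicity.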
TGFb SMAD3 inh: blocks TGF-b signaling | HepG2 CAGA-GFP TGF-b/SMAD3 reporter, GFP fluorescence, 18 h; TGF-beta stimulated, 500 pg/mL final | Potency, µM (titrated, usually from 46.1 µM), most hits filed as inhibitors | actives 1.2% (n = 410,000) | AID 588855; further: nearly all actives have a fitted effect of over 65% in size
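First, reporter cells (HEPG2 CAGA-GFP) rested 2 h at 37 degrees C. Next, compounds were pinned in and TGF-beta added to 500 pg/mL final. After 18 h, GFP was imaged per cell and summed per well.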
Numbers stand for hits; n = inactive; u = inconclusive; x = no result given; ! = a repeat was not active. Rows were chosen to be rich in hits. Some 5.9% of all compounds tested hit in one or more screens of this group. The call rests on the fitted dose curve; in most records, active means well fitted curve in the direction sought with a large enough effect; inconclusive means small, poorly fitted or top-dose-only effect, or another doubt; inactive means no such curve, though single readings can be large; an effect the other way counts as inactive or inconclusive.

SMILES	KB-3-1 tox	KB-V1 MDR tox	ATXN2 expr inh	ATXN viability	HepG2 tox	TGFb SMAD3 inh
CSc1oc(-c2ccccc2)nc1S(=O)(=O)c1ccc(C)cc1	n	20.6µM	n	n	n	n
COc1ccc2c(C)c(CC(=O)NCc3ccccc3Cl)c(=O)oc2c1OC	n	n	n	n	n	n
CCOC(=O)C1(C)CCCCCN1C(=O)/C=C/c1ccccc1 (centres undefined)	n	n	n	n	1µM	n
CC(=O)Nc1cccc(-c2csc(Nc3ccc(C)cn3)n2)c1	n	n	n	n	n	u
O=S(=O)(NCCc1csc2nc(-c3ccc(Cl)cc3)nn12)c1cccs1	x	x	x	x	n	n
Cc1cccc(NC(=S)N/N=C/c2ccc([N+](=O)[O-])s2)c1	u	n	20µM	x	6.31µM	7.08µM
CCc1nnc(NC(=O)CSc2ncnc3scc(-c4ccc(C)cc4)c23)s1	n	6.51µM	n	u	n	n
COc1ccc(NC(=O)Nc2cccc3ccccc23)c(OC)c1	n	n	n	n	n	n
C=C(C(=O)c1ccccc1)C(NC(C)(C)C)c1ccccc1 (centres undefined)	3.7µM	u	7.5µM	u	n	u
CCOc1ccc(C(=O)CCN2CCCCCC2)cc1	u	n	n	n	11µM	u
COc1ccc(C(=O)CC(SCC(NC(C)=O)C(=O)O)c2ccc(Cl)cc2)cc1OC (centres undefined)	n	13µM	x	x	n	u
C=CC[C@@H](CC(=O)N(CCO)Cc1ccccc1)C(=O)N[C@H](COC(=O)[C@@H](CC=C)Cc1ccc(F)cc1)c1ccccc1	u	u	u	22.4µM	n	u
CCc1ccc(NC(=O)CSc2nnc(-c3ccccc3)n2C)cc1	u	n	x	x	n	n
CCc1ccc(CNC(=O)C2CCN(c3nnc(-n4c(C)ccc4C)s3)CC2)cc1	x	x	x	x	n	x
O=C1c2cccnc2C(=O)N1CO	n	n	n	n	n	n
COc1cc(Nc2nc(SCc3ccccc3F)nc3ccccc23)cc(OC)c1	x	x	x	x	n	u
Cc1ccc(SCc2c(C#N)c3ccccc3n2C)cc1	n	n	n	n	n	u
CCc1nnc(NC(=O)CSc2nnc(-c3ccccc3O)n2-c2ccc(C)cc2)s1	u	u	n	n	n	n
C=C1C(=O)[C@]23C[C@H]1CCC2[C@@]1(C)C(C[C@@H]3O)[C@](C)(C(=O)OC)CC[C@@H]1O (some centres undefined)	13µM	n	1.6µM	x	5µM	0.79µM
COc1ccc(CNC(=O)Cn2nc(C)c3nn(-c4ccc(Cl)cc4)c(C)c3c2=O)cc1	x	x	x	x	n	n
CCCCN1/C(=C/c2ccc3ccccc3[n+]2CC)Sc2ccccc21	n	n	u	16µM	n	n
CC1CN(C(=O)c2cc(S(=O)(=O)N3CCCCC3)ccc2Cl)CC(C)O1 (centres undefined)	n	20.6µM	n	u	n	n
CCCNC(=O)c1cnc2sc(N3CCCCCC3)nn2c1=O	x	x	x	x	n	n
COC(=O)Nc1ccc(S(=O)(=O)N2CCCCC2)cc1	u	8.2µM	n	n	n	n
Cn1ccc2cc(-c3ccc4ncnc(NCc5cccs5)c4c3)ccc21	18.4µM	u	u	u	n	u
SMILES	KB-3-1 tox	KB-V1 MDR tox	ATXN2 expr inh	ATXN viability	HepG2 tox	TGFb SMAD3 inh
COc1ccc(S(=O)(=O)N(CC(=O)NC(C)c2ccccc2)c2ccc(C)cc2)cc1OC (centres undefined)	n	u	u	22µM	22µM	u
CCc1nn(CC(=O)NCCC(C)C)c(=O)c2cc3occc3n12	n	n	n	n	n	n
NC(=O)C1CCN(c2nnc(-c3ccc(Br)cc3)s2)CC1	n	n	x	x	x	x
O=S(=O)(c1ccccc1)c1nc(-c2cccs2)oc1N1CCCCC1	n	u	n	n	n	n
CCN(CC)S(=O)(=O)c1ccc(OC)c(NC(=O)CSc2cc(Cl)ccc2Cl)c1	n	13µM	n	n	n	n
Cc1ccnc(NC(=O)c2ccc(S(=O)(=O)N3CCCCCC3)cc2)c1	n	u	n	n	2.24µM	n
O=C(Nc1cccc(Cl)c1N1CCCC1)c1ccc([N+](=O)[O-])o1	u	u	n	n	n	n
CC(=O)OC[C@@H]1CN(Cc2ccccc2)C[C@H](n2cnc3c(NC4CCC4)ncnc32)O1	n	n	n	n	n	n
CC(C)CSC1=NSC2=NC(=O)/C(=C\c3cccs3)C(=N)N12	u	u	n	n	n	u
COc1ccc2c(c1)CCc1c(C(=O)NCc3cccnc3)noc1-2	u	8.2µM	n	n	n	n
CN(C)CCCNC(=O)C[C@H]1C[C@H](C(=O)N2CCOCC2)[C@@]2(CCC3CCCC3)c3[nH]c4cc(-c5ccco5)ccc4c3CCN2C1=O	u	n	25µM	x	n	u
Cc1ccc(N(CC(=O)Nc2ccccc2-c2ccccc2)S(=O)(=O)c2ccccc2)cc1	n	23µM	n	n	n	n
COc1ccc(Cn2ccc3nc(C)c(C(=O)Nc4cc(OC)c(OC)c(OC)c4)cc3c2=O)cc1	n	n	n	n	n	n
CCc1ccc(OCC(=O)NCc2nc(-c3cccc(C)c3)no2)c(Br)c1	n	u	n	n	n	n
CCCCN(Cc1ccccc1)S(=O)(=O)c1ccc2c(c1)CCN2C(=O)C1CCC1	n	n	n	u	n	n
COc1ccc(-c2cccc(NS(=O)(=O)c3cccs3)c2)nn1	n	n	n	n	n	n
CCCCCOc1ccc(CSCCNC(=S)Nc2ccccc2)cc1	n	n	n	n	n	n
CCC(=O)c1ccc(OCC(O)CNCc2ccc(F)cc2)cc1 (centres undefined)	n	u	n	n	n	n
O=c1[nH]c(CSc2ccccn2)nc2c1cnn2-c1ccccc1	n	20.6µM	n	n	n	n
COc1ccc(N(CC(=O)Nc2cccc(C)c2C)S(=O)(=O)c2c(C)n[nH]c2C)cc1	n	18µM	n	u	n	n
O=S(=O)(/N=C(/Sc1ccccc1)c1ccccc1)c1ccc(Cl)cc1	u	u	x	x	n	n
COc1ccc2c(CC(=O)NCCN3C(=O)S/C(=C\c4cccnc4)C3=O)coc2c1	n	n	n	n	n	n
Oc1ccc(NCc2ccccc2OCc2ccccc2F)cc1	u	u	u	u	11µM!	10µM!
Cc1cccc(Nc2nc(N)c([N+](=O)[O-])c(N3CC(C)CC(C)C3)n2)c1 (centres undefined)	u	21µM	n	u	11µM	u
O=[N+]([O-])c1ccc(NC(=S)N2CCc3ccccc3C2)cc1	n	23µM	n	u	n	n
